{"source": "PubChem BioAssay (NCATS)", "note": "Inconclusive results are not listed. A number with no mark means an inactive call. The source made the active and inactive calls. Calls follow the shape of the dose curve; as a rule, active = well fitted inhibition curve with a large enough effect; inconclusive = small, poorly fitted or top-dose-only effect; inactive = flat fitted curve, though single readings scatter. Where a SMILES comes first, the peptide text is derived from it. [ ]: non-standard residue; d: D form. % is scaled to controls: 0 for no effect and ±100 for the full control effect."}
{"molecular_target": "Calcium and integrin-binding protein 1 (Homo sapiens) (UniProt Q99828)", "sequence (Q99828 whole entry, looked up)": "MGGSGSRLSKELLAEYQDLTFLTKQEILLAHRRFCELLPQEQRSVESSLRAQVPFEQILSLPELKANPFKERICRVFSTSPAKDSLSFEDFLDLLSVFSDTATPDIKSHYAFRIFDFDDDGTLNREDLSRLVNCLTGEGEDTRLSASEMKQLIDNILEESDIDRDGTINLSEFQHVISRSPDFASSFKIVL", "assay": "Primary qHTS for Identification of Calcium Integrin Binding Protein 1 (CIB1) Competitor (AID 1508620);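 also: GST tagged CIB1 binding a fluorescein labelled alphaIIb integrin peptide tracer; top concentration of the series differs between compounds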", "settings": "CIB1-GST / FITC-alphaIIb peptide fluorescence polarization; series mostly up to 57.7 µM; activity change, negative = inhibition: at the top concentration", "in_short": "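CIB1-GST (1 uM final) and compound incubated 15 min at room temperature before adding FITC-alphaIIb peptide tracer (100 nM final). Competition for binding read by fluorescence polarization (ex 480, em 540) after another 15 min at room temperature.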"}
{"smiles": "CC1=CC(=O)C2C(C)(C)CCCC2(C)C12CCC1(COC(=O)C1)O2", "note": "(stereo not drawn)", "activity change, negative = inhibition": "-14.7%"}
{"smiles": "CC1CC(=O)C2=C(O1)OC1(C)CCC3C(C)(C)C=CC(=O)C3(C)C1C2", "note": "(stereo not drawn)", "activity change, negative = inhibition": "-1.35%"}
{"smiles": "C=CC1(C)CC2=CCC3C(C)(C(=O)O)CCCC3(C)C2CC1OC(C)=O", "note": "(stereo not drawn)", "activity change, negative = inhibition": "-0.802%"}
{"smiles": "CCC(CC)n1ccc2c(C(=O)NCc3c(C)cc(C)[nH]c3=O)cc(C#N)cc21", "activity change, negative = inhibition": "3.12% [at 114 µM]"}
{"smiles": "NC(Cc1c[nH]c2ccccc12)C(=O)NC(CCC(=O)O)C(=O)O", "note": "(stereo not drawn)", "activity change, negative = inhibition": "-2.93% [at 114 µM]"}
{"smiles": "CC(=O)O[C@H]1CC[C@@]2(CI)C(=CC[C@@H]3[C@@H]2CC[C@]2(C)[C@@H]([C@H](C)CCCC(C)C)CC[C@@H]32)C1", "activity change, negative = inhibition": "2.02% [at 30.2 µM]"}
{"smiles": "C=C1C(=O)OC2/C=C(\\C)CC/C=C(\\C(=O)O)CC/C=C(\\C)CCC12", "note": "(stereo not drawn)", "activity change, negative = inhibition": "-6.26%"}
{"smiles": "CN1C(=O)c2ccccc2-n2c(nc3ccccc3c2=O)[C@@]12O[C@H]2c1ccccc1", "activity change, negative = inhibition": "-7.65%"}
{"smiles": "C/C=C1\\[C@H](O[C@@H]2O[C@H](CO)[C@@H](O)[C@H](O)[C@H]2O)OC=C(C(=O)OC)[C@H]1CC(=O)OC", "activity change, negative = inhibition": "2.15%"}
{"smiles": "COCCCNCC1COc2ccccc2O1", "note": "(stereo not drawn)", "activity change, negative = inhibition": "0.556% [at 114 µM]"}
{"smiles": "C[C@@H]1C(=O)O[C@H]2CC34[C@H]5C[C@@H](C(C)(C)C)C36[C@@H](OC(=O)[C@@H]6O)O[C@@]4(C(=O)O5)[C@]21O", "note": "(stereo partly drawn)", "activity change, negative = inhibition": "3.52%"}
{"smiles": "Cc1c(N2C(=O)c3ccc(C(=O)O)cc3C2=O)c(=O)n(-c2ccccc2)n1C", "activity change, negative = inhibition": "-0.813% [at 114 µM]"}
{"smiles": "O=C(O)C[C@H]1CCC(=O)[C@@H]1C/C=C\\CCOC1OC(CO)C(O)C(O)C1O", "note": "(stereo partly drawn)", "activity change, negative = inhibition": "-3.58%"}
{"smiles": "O=c1ccn([C@@H]2O[C@H](CO)[C@@H](O)[C@H]2O)c(=O)[nH]1", "activity change, negative = inhibition": "-2.23% [at 114 µM]"}
{"smiles": "CO[C@@H]1COCC[C@@H]1N[C@@H]1CC[C@@](C(=O)N2CCc3ncc(C(F)(F)F)cc3C2)(C(C)C)C1", "Potency": "inactive"}
{"smiles": "CC1=CC2(O)/C=C/C(C)(O)CC(O)/C=C/C(=O)OC23C(=O)NC(CC(C)C)C3C1C", "note": "(stereo not drawn)", "activity change, negative = inhibition": "1.02%"}
{"smiles": "NCCCC[C@H](NC(=O)[C@@H]1Cc2ccccc2CN1C(=O)CCC(=O)c1ccccc1)C(=O)NCC(c1ccccc1)c1ccccc1", "activity change, negative = inhibition": "-8.35% [at 114 µM]"}
{"smiles": "C=C1C2(CCC(=O)OC2(C)C)CC(OC(=O)/C(C)=C/C)C2(C)C13OC14C(=O)OC(C)(C(=O)C12C(=O)OC4C)C3OC(C)=O", "note": "(stereo not drawn)", "activity change, negative = inhibition": "2.34% [at 30.2 µM]"}
{"smiles": "COc1cc2c(cc1OC)CN(C(=O)[C@@H](NCc1ccncc1)C(C)(C)C)CC2", "activity change, negative = inhibition": "0.379% [at 114 µM]"}
{"smiles": "COc1cccc2c1CCC[C@H]2CN(C)CCc1ccc2ccoc2c1", "activity change, negative = inhibition": "-0.588% [at 114 µM]"}
{"smiles": "CC(=O)N[C@H](Cc1ccc(O)cc1)C(=O)N[C@H](CCCN=C(N)N)C(=O)N[C@H](Cc1ccccc1)C(N)=O", "note": "(Ac-[dY]-[dR]-[dF]-NH2)", "activity change, negative = inhibition": "1.93% [at 114 µM]"}
{"smiles": "C=C1C(O[C@@H]2O[C@H](CO)[C@@H](O)[C@H](O)[C@@H]2O)CC2C(C)(C)C(O)CCC2(C)C1CC/C(C)=C\\CO", "note": "(stereo partly drawn)", "activity change, negative = inhibition": "4%"}
{"smiles": "O=C(c1ccc(C#Cc2cccc(F)c2)cn1)N1CC2CC2C1", "note": "(stereo not drawn)", "activity change, negative = inhibition": "-4.27% [at 114 µM]"}
{"smiles": "COc1cc(C2OCC3C(c4ccc(OC5OC(CO)C(O)C(O)C5O)c(OC)c4)OCC23)ccc1O", "note": "(stereo not drawn)", "activity change, negative = inhibition": "-7.36%"}
{"smiles": "CN1C(=O)c2ccccc2-n2c(nc3ccccc3c2=O)/C1=C/c1ccccc1", "activity change, negative = inhibition": "-0.856%"}
{"smiles": "C=C1CC2C3(C)C(O)CC(=O)C(C)(C)C3C(OC(C)=O)C(OC(C)=O)C2(C)C2C(=O)OC(C)(C(=O)OC)C(=O)C12C", "note": "(stereo not drawn)", "activity change, negative = inhibition": "-17.3%"}
{"smiles": "CC(C)(OC1OC(CO)C(O)C(O)C1O)C1CCC(O)(CO)C2CC(O)C(C)(O)C2C1", "note": "(stereo not drawn)", "activity change, negative = inhibition": "0.444%"}
{"smiles": "O=C(O)[C@H]1CCCC[C@H]1C(=O)N1CCc2ccccc2[C@H]1CN1C(=O)c2ccccc2C1=O", "activity change, negative = inhibition": "1.56% [at 114 µM]"}
